Compounds without any hit were thinned out: in the full panel of roughly 83,000, 20% have a hit.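 How to read the values: 0–100, growth inhibition (40 = 60% inhibited); 0, no net growth; -100 to 0, cell death (-40 = 40% of starting cells died; -100 = all dead).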 Unmarked numbers belong to inactive results. Calls of active or inactive are those of the source. Rule for the calls: active = growth percent below 10; inactive = the rest.

Common to all, as to assay: NCI-60 one-dose screen, 48 h (100 = growth as untreated, 0 = no growth, -100 = all killed)
One assay concerns SK-MEL-2 melanoma. The note with it: 10 µM unless noted.
For a further assay, the system named is EKVX NSCLC. Conditions: 10 µM unless noted.
Another assay has as its system SN12C renal. The note with it: 10 µM unless noted.
Another assay concerns UO-31 renal. The note with it: 10 µM unless noted.
A further assay relates to TK-10 renal. The note with it: 10 µM unless noted.
The next assay relates to ACHN renal. Conditions: 10 µM unless noted.
The next assay concerns CAKI-1 renal. Conditions: 10 µM unless noted.
Another assay has as its system A498 renal. The note with it: 10 µM unless noted.
The test system of a further assay is CCRF-CEM leukemia. Conditions: 10 µM unless noted.
A further assay has as its system MOLT-4 leukemia. Conditions: 10 µM unless noted.
Another assay concerns SR leukemia. Conditions: 10 µM unless noted.
A further assay has as its system RPMI-8226 leukemia. Conditions: 10 µM unless noted.
For another assay, the system named is OVCAR-8 ovarian. The note with it: 10 µM unless noted.
The next assay has as its system OVCAR-5 ovarian. Conditions: 10 µM unless noted.
The next assay concerns OVCAR-4 ovarian. The note with it: 10 µM.
Another assay concerns SK-OV-3 ovarian. The note with it: 10 µM unless noted.
The subject of another assay is OVCAR-3 ovarian. Conditions: 10 µM unless noted.
Another assay deals with HS 578T breast. Conditions: 10 µM unless noted.
For another assay, the system named is NCI/ADR-RES ovarian. The note with it: 10 µM unless noted.
The subject of a further assay is IGROV1 ovarian. Conditions: 10 µM unless noted.

`ClC1=C(Cl)C(Cl)=C(Cl)C1=Cc1ccccc1`: the growth with SK-MEL-2 melanoma is -28% (active); with EKVX NSCLC, -4.72% (active); in the assay on SN12C renal, -57% (active); in the assay on UO-31 renal, -87.1% (active); in the assay with TK-10 renal, -36.3% (active); with ACHN renal, -35.5% (active). For the same compound, the growth in the assay with CAKI-1 renal was -37.9% (active); in the assay with A498 renal it was -74.1% (active); in the assay on CCRF-CEM leukemia, 8.52% (active); in the assay on MOLT-4 leukemia it was 2.93% (active); in the assay with SR leukemia, 4.43% (active); with RPMI-8226 leukemia, -22.7% (active). Besides, the growth is -18.9% (active) with OVCAR-8 ovarian; -60.9% (active) in the assay with OVCAR-5 ovarian; -20.3% (active) in the assay with OVCAR-4 ovarian; 38.8% with SK-OV-3 ovarian; -96.5% (active) in the assay with OVCAR-3 ovarian; 6.95% (active) in the assay on HS 578T breast. Besides, the growth with NCI/ADR-RES ovarian was -26.5% (active).

Turning to `CN(C)Cc1ccc[nH]1`, the growth with SK-MEL-2 melanoma was 93.5%; in the assay on EKVX NSCLC, 90.4%; in the assay with SN12C renal, 70.4%; in the assay with UO-31 renal, 88.9%; in the assay with TK-10 renal it was 131%; in the assay with ACHN renal it was 101%. Further, the growth is 81.8% in the assay with CAKI-1 renal; 76.8% in the assay with A498 renal; 118% in the assay on CCRF-CEM leukemia; 107% in the assay on MOLT-4 leukemia; 102% with SR leukemia; 136% with RPMI-8226 leukemia. The growth with OVCAR-8 ovarian was 95.1%; in the assay on OVCAR-5 ovarian, 76.3%; with OVCAR-4 ovarian, 109%; in the assay with SK-OV-3 ovarian it was 106%; with OVCAR-3 ovarian it was 99.5%; in the assay with HS 578T breast, 113%. Besides, the growth in the assay on NCI/ADR-RES ovarian was 77.9%.

For the compound `Cc1cc(SC#N)ncn1`, the growth in the assay on SK-MEL-2 melanoma is 66.9%; in the assay on EKVX NSCLC it was 101%; in the assay on SN12C renal, 94.9%; with UO-31 renal, 96.2%; in the assay with TK-10 renal it was 101%; in the assay with ACHN renal it was 98.4%. In addition, the growth with CAKI-1 renal is 98.9%; in the assay with A498 renal, 102%; in the assay on CCRF-CEM leukemia, 88%; with MOLT-4 leukemia, 109%; with SR leukemia, 109%; with RPMI-8226 leukemia it was 101%. The growth with OVCAR-8 ovarian is 96.2%; in the assay on OVCAR-5 ovarian, 115%; in the assay on OVCAR-4 ovarian it was 103%; in the assay on SK-OV-3 ovarian it was 105%; in the assay on OVCAR-3 ovarian, 100%; with HS 578T breast, 105%. Further, the growth in the assay on NCI/ADR-RES ovarian is 103%.

`CCCCCC1CCCCN1C(=O)OCCCC` (centres undefined): the growth with SK-MEL-2 melanoma is 102%; with EKVX NSCLC, 89.1%; in the assay on SN12C renal, 73.3%; with UO-31 renal it was 84.3%; in the assay on TK-10 renal, 95.6%; with ACHN renal, 104%. The growth with CAKI-1 renal is 79.7%; in the assay with A498 renal, 88.1%; in the assay on CCRF-CEM leukemia, 84.6%; in the assay on MOLT-4 leukemia, 99.5%; in the assay with SR leukemia, 108%; with RPMI-8226 leukemia, 73.2%. In addition, the growth with OVCAR-8 ovarian is 106%; in the assay with OVCAR-5 ovarian, 101%; in the assay with OVCAR-4 ovarian it was 103%; with SK-OV-3 ovarian, 105%; in the assay with OVCAR-3 ovarian it was 104%; with HS 578T breast, 122%. Further, in the assay with NCI/ADR-RES ovarian, the growth was 91.8%.

On to `CCCC[C@@H](C=O)NC(=O)[C@H](CC(C)C)NC(=O)[C@H](CC(C)C)NC(=O)OCc1ccccc1`, for which the growth in the assay with SK-MEL-2 melanoma was 13.4%; in the assay on EKVX NSCLC, -14.2% (active); with SN12C renal, 2.11% (active); with UO-31 renal, 23.8%; in the assay with TK-10 renal, -20.2% (active); in the assay on ACHN renal, 25.3%. Also, the growth in the assay on CAKI-1 renal is 4.61% (active); in the assay on A498 renal, -47.6% (active); in the assay on CCRF-CEM leukemia it was -26.5% (active); with MOLT-4 leukemia, -11.7% (active); with SR leukemia it was -24.4% (active); in the assay with RPMI-8226 leukemia, -10.2% (active). Further, the growth with OVCAR-8 ovarian was 18.8%; in the assay on OVCAR-5 ovarian, -34.5% (active); in the assay on OVCAR-4 ovarian, 10.8%; in the assay on SK-OV-3 ovarian, 38.2%; with IGROV1 ovarian, 8.93% (active); in the assay with NCI/ADR-RES ovarian, -2.88% (active).

As to `COc1ccc2nc3ccccc3c(NCCNCCO)c2c1`, the growth in the assay with SK-MEL-2 melanoma is -56.1% (active); with EKVX NSCLC, -7.03% (active); in the assay with SN12C renal, 1.83% (active); in the assay with UO-31 renal, -7.42% (active); with TK-10 renal it was -12.7% (active); in the assay on ACHN renal it was -27.4% (active). Also, the growth was 6.25% (active) in the assay with CAKI-1 renal; -60.4% (active) with A498 renal; 10.9% in the assay with CCRF-CEM leukemia; 10.1% with MOLT-4 leukemia; -11.1% (active) in the assay with SR leukemia; 2.45% (active) with RPMI-8226 leukemia. Also, the growth with OVCAR-8 ovarian is 5.82% (active); in the assay with OVCAR-5 ovarian it was -4.97% (active); in the assay on OVCAR-4 ovarian, -10.4% (active); in the assay on SK-OV-3 ovarian, 16.5%; in the assay on OVCAR-3 ovarian, -41.6% (active); in the assay with HS 578T breast, -25.4% (active). Besides, the growth with NCI/ADR-RES ovarian was 68.7%.

`O=c1cc(-c2ccccc2)oc2c(O)c(O)ccc12`: the growth in the assay with SK-MEL-2 melanoma is 85.4%; in the assay with EKVX NSCLC, 90%; in the assay with SN12C renal, 68.7%; in the assay with UO-31 renal, 36.2%; in the assay on TK-10 renal, 75.2%; in the assay with ACHN renal, 40.1%. Besides, the growth with CAKI-1 renal was 37.4%; in the assay on A498 renal it was 73.1%; in the assay on CCRF-CEM leukemia, 41.6%; in the assay on MOLT-4 leukemia, 55.9%; in the assay on SR leukemia, 36.6%; in the assay on RPMI-8226 leukemia, 45.6%. Further, the growth in the assay with OVCAR-8 ovarian is 52.8%; with OVCAR-5 ovarian it was 62.9%; with OVCAR-4 ovarian it was 61.6%; in the assay with SK-OV-3 ovarian, 76.7%; in the assay on OVCAR-3 ovarian it was 5.27% (active); in the assay with HS 578T breast, 91.4%. In addition, the growth in the assay on NCI/ADR-RES ovarian was 24.5%.

For the compound `COc1ccc2nc3cc(Cl)ccc3c(Nc3ccc(O)c(CN4CCCC4)c3)c2c1`, the growth in the assay with SK-MEL-2 melanoma was -57.6% (active); in the assay on EKVX NSCLC, 51.3%; with SN12C renal, 47.8%; with UO-31 renal, -46.2% (active); in the assay on TK-10 renal it was 10.2%; in the assay with ACHN renal, -38.9% (active). In addition, the growth is 8.96% (active) with CAKI-1 renal; 62.3% in the assay with A498 renal; -6.84% (active) in the assay on CCRF-CEM leukemia; 0.985% (active) in the assay with MOLT-4 leukemia; 0.0468% (active) in the assay with SR leukemia; -25.2% (active) with RPMI-8226 leukemia. For the same compound, the growth in the assay on OVCAR-8 ovarian was -2.17% (active); in the assay on OVCAR-5 ovarian it was 57.4%; in the assay with OVCAR-4 ovarian it was -4.45% (active); with SK-OV-3 ovarian, 73.2%; in the assay on IGROV1 ovarian, -26.3% (active); in the assay on NCI/ADR-RES ovarian, 3.27% (active).

Take `NC1=NC(=O)NC1(c1ccccc1)c1ccccc1`: the growth with SK-MEL-2 melanoma was 68.2%; in the assay on EKVX NSCLC, 111%; in the assay with SN12C renal it was 88.1%; with UO-31 renal it was 96.3%; in the assay with TK-10 renal it was 92%; in the assay with ACHN renal, 95.8%. The growth is 94.6% with CAKI-1 renal; 87.6% in the assay on A498 renal; 86.2% in the assay on CCRF-CEM leukemia; 87.6% in the assay on MOLT-4 leukemia; 97.9% in the assay on SR leukemia; 94.3% in the assay with RPMI-8226 leukemia. For the same compound, the growth in the assay on OVCAR-8 ovarian was 97.7%; with OVCAR-5 ovarian it was 83.2%; with OVCAR-4 ovarian, 105%; with SK-OV-3 ovarian it was 92.7%; in the assay with OVCAR-3 ovarian it was 105%; in the assay on HS 578T breast, 98.3%. Besides, the growth in the assay with NCI/ADR-RES ovarian was 106%.
